Test results as given in PubChem BioAssay (NCATS).
Results filed as inconclusive are left out. The source made the active and inactive calls. Unless noted, the call rests on the fitted dose curve; in most records, active means well fitted curve in the direction sought with a large enough effect; inconclusive means small, poorly fitted or top-dose-only effect, or another doubt; inactive means no such curve, though single readings can be large; an effect the other way counts as inactive or inconclusive.

Key:
[1] = test system: Zika virus NS2B-NS3 protease (linked construct); experiment: Primary screen NINDS Rhodamine qHTS for Zika virus inhibitors (AID 1347160)
In short: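 Percent inhibition, normalized to uninhibited and enzyme-free controls, is fitted to a 4-parameter Hill equation. Fluorescence change comes from a 15-min cleavage of 1.5 microM bis-peptide Rhodamine110 substrate by 25 nM linked NS2B-NS3 at room temperature.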

[2] = OV-KATE Cancer Cell Toxicity qHTS against the NCATS CANVASS Library (AID 1347345)
In short: (§1)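 Step one: seed 1000 cells per well. Step two: incubate 4 h. Step three: add test compounds in 11 concentrations. Step four: culture 72 h, then add CellTiter-Glo and record luminescence after 15min.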

[3] = HPAF-II Cancer Cell Toxicity qHTS against the NCATS CANVASS Library (AID 1347346)
In short: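 Luminescence from CellTiter-Glo, added after 72 h compound exposure and a 15 min room-temperature incubation, served as the viability readout. HPAF-II cells (1000/well) received an 11-point concentration series.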

[4] = UWB1.289 Cancer Cell Toxicity qHTS against the NCATS CANVASS Library (AID 1347347)
In short: as §1

[5] = OV-SAHO Cancer Cell Toxicity qHTS against the NCATS CANVASS Library (AID 1347348)
In short: as §1

[6] = Panc-1005 Cancer Cell Toxicity qHTS against the NCATS CANVASS Library (AID 1347349)
In short: as §1

[7] = SW1088 Cancer Cell Toxicity qHTS against the NCATS CANVASS Library (AID 1347350)
In short: as §1

[8] = COV-362 Cancer Cell Toxicity qHTS against the NCATS CANVASS Library (AID 1347352)
In short: (§2)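 Luminescent ATP read-out (CellTiter-Glo, 15min at room temperature) measures survival after cells face an 11-point compound series for 72 hours at 37 degrees C/5% CO2.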

[9] = A2780 Cisplatin Sensitive Ovarian Cancer Cell Toxicity qHTS against the NCATS CANVASS Library (AID 1347353)
In short: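 Luminescent ATP content (ATPLite, 10 min at room temperature) served as the read-out after cells had been exposed to compounds for 72 hours at 37 °C. Dosing followed an 11-point concentration series.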

[10] = UWB1.289-WTBRCA1 Cancer Cell Toxicity qHTS against the NCATS CANVASS Library (AID 1347354)
In short: as §2

[11] = HPAF-II 24hr Apoptosis Induction qHTS against the NCATS CANVASS Library (AID 1347356)
In short: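 Luminescent caspase-3/7 signal (DEVD substrate, Caspase-Glo) served as read-out, taken 15 min after reagent addition to HPAF-II cells exposed 24 h to compounds.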

[12] = HEK293 24hr Apoptosis Induction qHTS against the NCATS CANVASS Library (AID 1347359)
In short: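 HEK293 cells, 500 per well, exposed to an 11-point compound series for 24 hours at 37 degrees C. Caspase 3/7 activity read by Caspase-Glo luminescence (DEVD substrate) after 15 min at room temperature.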

[13] = test system: NAD(P)H diaphorase (Clostridium kluyveri); experiment: Diaphorse counterscreen qHTS: Assay Interference Panel against the NCATS CANVASS Library (AID 1347362)
In short: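 Clostridium kluyveri diaphorase in PBS + 0.01% Tween-20 preincubated 15 min with compounds. Resazurin and NADH then added for 5 min at room temperature in the dark; resorufin fluorescence read (ex 525, em 598).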

[14] = molecular target: Luciferin 4-monooxygenase (Photinus pyralis) (UniProt P08659); experiment: Firefly luciferase counterscreen qHTS: Assay Interference Panel against the NCATS CANVASS Library (AID 1347363)
In short: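 Purified P. pyralis luciferase (0.04 ug/mL, 4x reagent) added to Tris-acetate buffer with 0.013 mM D-luciferin, 0.013 mM ATP and 13.3 mM Mg-acetate; compounds preincubated 15 min, then luminescence read after 5 min, RT.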

[15] = SDT Cancer Cell Toxicity qHTS against the NCATS CANVASS Library (AID 1347365)
In short: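 qHTS, SDT dog glioma line, 500 cells/well; cpds 11 pts; 72 hr, 37C, 5% CO2; CellTiterGlo ATP luminescence.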

[16] = KB-3-1 Cancer Cell Toxicity qHTS against the NCATS CANVASS Library (AID 1347366)
In short: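 Cytotoxicity toward KB-3-1 cells (500/well, DMEM + 10% FBS) was scored by CellTiter-Glo luminescence following 72 hr exposure at 37C, with bortezomib titrated as control.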

[17] = G06 Cancer Cell Toxicity qHTS against the NCATS CANVASS Library (AID 1347368)
In short: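 Dog G06 glioma line, 500 cells/well; cpds pin-transferred, 11-pt; 72 hr, 37C/5% CO2; CellTiterGlo luminescence (ATP) endpoint.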

[18] = MCF7 Cancer Cell Toxicity qHTS against the NCATS CANVASS Library (AID 1347369)
In short: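 This 72 hr qHTS scored MCF7 viability by CellTiterGlo luminescence, with 500 cells/well; bortezomib titration ran as control.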

[19] = qHTS for ATAD5 Antagonist screened against the NCATS CANVASS Library (AID 1347370)
In short: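 HEK293T cells with stably integrated ATAD5-luciferase reporter, 2000/well, 5 h attachment; compounds plus 10 µM 5-fluorouridine, 16 h at 37 °C. Luciferase luminescence read, with CellTiter-Fluor viability read first.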

[20] = J3T Cancer Cell Toxicity qHTS against the NCATS CANVASS Library (AID 1347371)
In short: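 Cells plated at 500 per well, compounds pin-transferred, plates incubated 72 hr at 37C, then CellTiterGlo added and luminescence read to measure ATP content.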

[21] = molecular target: Nuclear receptor subfamily 1 group I member 3 (Homo sapiens) (UniProt Q14994); experiment: qHTS for Constitutive Androstane Receptor (CAR) Antagonist screened against the NCATS CANVASS Library (AID 1347372)
In short: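 HepG2 cells stably carrying hCAR and CYP2B6-2.2kb luciferase reporter, 2500 cells/well, compound with 50 nM CITCO agonist for 24hr at 37C. ONE-Glo luminescence measured CAR activity; CellTiter-Fluor read viability.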

[22] = molecular target: Nuclear receptor subfamily 1 group I member 3 (Homo sapiens) (UniProt Q14994); experiment: qHTS for Constitutive Androstane Receptor (CAR) Agonist screened against the NCATS CANVASS Library (AID 1347373)
In short: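 HepG2-hCAR-CYP2B6 cells, 2500/well, attached 4hr; cpd + PK11195 1.5uM final; 24hr 37C 5% CO2. CellTiter-Fluor viability read, then ONE-Glo luminescence for CAR activation.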

[23] = qHTS for Hypoxia signaling pathway (HIF-1) antagonists against the NCATS CANVASS Library (AID 1347374)
In short: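 HRE-bla ME-180 cells in medium with 0.5% dialyzed FBS received compounds (11-point series) plus CoCl2 (60 uM addition stock) for 17 hrs at 37C. Beta-lactamase activity read with CCF4 (405 nm ex, 460/530 nm em); CellTiter-Glo viability measured in same wells.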

[24] = qHTS for Inflammasome Signaling Inhibitors: IL-1-beta AlphaLISA screen against the NCATS CANVASS Library (AID 1347379)
In short: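 THP-1 cells pretreated 1 hr with compound (up to 57.5 uM final), then stimulated with LPS (250 ng/mL final) and ATP (1.25 mM final). Secreted IL-1B measured by AlphaLISA after 16 hr; glyburide as positive control.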

[25] = qHTS for Antimalaria activity screened against the NCATS CANVASS Library (AID 1347380)
In short: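 Dd2 strain, infected erythrocytes 2.5% Hct final / 0.3% parasitemia. 11-pt qHTS titration, 72 h, 37C, 5% O2, 5% CO2. Lysis buffer + SYBR Green, 18 h, fluorescence 485/535 nm.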

[26] = Inflammasome Signaling qHTS Counterscreen: IL-1-beta AlphaLISA counterscreen against the NCATS CANVASS Library (AID 1347381)
In short: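 Cell-free interference check: compounds added to medium spiked with 4 pg purified IL-1β. Anti-IL-1β acceptor beads (6 ug/mL) with 0.6 nM biotinylated antibody added for 1 h at RT, then streptavidin donor beads (24 ug/mL) for 30 min in the dark. AlphaLISA read at 680/615 nm.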

[27] = Cytotoxicity qHTS for assessment of Hepg2 cells membrane integrity screened against the NCATS CANVASS Library (AID 1347387)
In short: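 qHTS, 11-pt conc. series, 0.59 nM - 46 uM final; HepG2 2000 cells/well, overnight attachment; 5 hr compound exposure 37C/5% CO2; CytoTox-ONE, 10 min RT; fluorescence ex560/em590 = LDH from damaged membranes.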

[28] = qHTS for Activators of p53 Stress Response Pathway screened against the NCATS CANVASS Library (AID 1347388)
In short: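 p53RE-bla HCT-116 cells (4000/well) were pre-incubated for 5 h, then treated with compound (11 points) for 16 h at 37C. After 2 h with CCF4, the 460/530 nm ratio gave reporter activation; CellTiter-Glo measured viability.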

[29] = qHTS assay for small molecule disruptors of mitochondrial membrane potential screened against the NCATS CANVASS Library (AID 1347389)
In short: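 HepG2, 2,000 cells/well, attached overnight; compound 1 hr, 37C, 5% CO2; Mito-MPS dye 30 min, 37C; fluorescence 535 nm (monomer) and 590 nm (aggregate); decreased 590/535 ratio = depolarization.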

[30] = Secretion counterscreen for inhibitors of the SERCaMP assay screened against the NCATS CANVASS Library (AID 1347390)
In short: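 Natural products are titrated in an 11-point series up to 77 uM onto SH-SY5Y-GLuc STOP cells for 20 h. Secreted reporter activity is measured as coelenterazine-driven luminescence, with Brefeldin A on each plate.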

[31] = qHTS for activators of Nrf2/ARE signaling pathway screened against the NCATS CANVASS Library (AID 1347391)
In short: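 Plate ARE-bla HepG2 cells at 2000/well and let them settle 5 h. Pin-transfer compounds in DMSO, incubate 16 h at 37C. Load CCF4 for 2 h at room temperature and read blue/green fluorescence.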

[32] = qHTS for activators of dead-cell proteases activity screened against the NCATS CANVASS Library (AID 1347392)
In short: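 HepG2 cells, 2000/well, attached 18 h at 37C, then exposed to compounds (11-point qHTS) for 5 h. Dead-cell protease release read as luminescence from cell-impermeant AAF-aminoluciferin substrate after 15 min at room temperature.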

[33] = qHTS for inhibitors of ER calcium dysfunction: SERCaMP assay screened against the NCATS CANVASS Library (AID 1347393)
In short: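 SH-SY5Y GLuc-SERCaMP, 1000 cells/well, 4 h attach; cpd 16 h, 37C/5% CO2; thapsigargin (added as 6x 600 nM) 4 h; coelenterazine; luminescence. Reduced reporter release = ER Ca stabilization.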

[34] = Vero-766 cells viability qHTS against the NCATS CANVASS Library: Counterscreen for Zika virus inhibition assay (AID 1347394)
In short: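 Counterscreen for toxicity: Vero 766 cells exposed 72 h to an 11-point compound series, viability by CellTiter-Glo.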

[35] = qHTS for inhibitors of Wild type Zika virus screened against the NCATS CANVASS Library (AID 1347396)
In short: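 Using ATP-based luminescence (CellTiter Glo), this screen scores rescue of Vero 766 cells from wild-type Zika killing at 72 h post-infection. Compounds are tested in a concentration series.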

[36] = qHTS for inhibitors of Rabies Virus screened against the NCATS CANVASS Library (AID 1347402; calls by dose curve)

Measured: Potency

Chain of Nuclear receptor subfamily 1 group I member 3 (Homo sapiens) (Q14994 whole entry, looked up): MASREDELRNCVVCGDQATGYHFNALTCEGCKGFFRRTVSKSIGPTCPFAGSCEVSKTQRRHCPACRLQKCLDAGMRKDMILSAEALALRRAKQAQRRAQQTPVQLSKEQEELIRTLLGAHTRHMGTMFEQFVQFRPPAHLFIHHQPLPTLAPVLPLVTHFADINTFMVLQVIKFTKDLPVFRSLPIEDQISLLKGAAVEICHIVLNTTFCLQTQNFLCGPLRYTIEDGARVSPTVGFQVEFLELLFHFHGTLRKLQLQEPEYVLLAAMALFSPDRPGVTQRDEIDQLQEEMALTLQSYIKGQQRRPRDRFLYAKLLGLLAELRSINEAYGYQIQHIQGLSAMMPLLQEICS
Chain of Luciferin 4-monooxygenase (Photinus pyralis) (P08659 whole entry, looked up): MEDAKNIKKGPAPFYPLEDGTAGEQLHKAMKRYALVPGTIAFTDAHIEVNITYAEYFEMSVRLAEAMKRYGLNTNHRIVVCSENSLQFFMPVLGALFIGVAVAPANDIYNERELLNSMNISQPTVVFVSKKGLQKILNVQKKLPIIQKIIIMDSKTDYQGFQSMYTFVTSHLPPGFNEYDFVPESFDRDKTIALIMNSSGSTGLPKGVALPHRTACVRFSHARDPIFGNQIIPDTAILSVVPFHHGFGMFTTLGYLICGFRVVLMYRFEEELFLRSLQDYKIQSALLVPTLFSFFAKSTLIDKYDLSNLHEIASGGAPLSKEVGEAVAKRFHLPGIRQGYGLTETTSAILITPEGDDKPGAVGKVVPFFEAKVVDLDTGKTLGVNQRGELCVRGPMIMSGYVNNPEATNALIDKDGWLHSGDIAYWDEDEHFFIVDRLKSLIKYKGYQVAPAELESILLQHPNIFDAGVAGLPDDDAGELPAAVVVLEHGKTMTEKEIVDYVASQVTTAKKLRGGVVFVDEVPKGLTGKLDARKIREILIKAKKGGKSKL

CC[N@@+]1([O-])C[C@]2(C)CC[C@@H](O)[C@@]34C5C[C@H]6CC[C@@]5(C(C[C@H]23)C41)[C@H](O)[C@@]6(O)CO (stereo partly specified)
active: [1] 49.3 µM
inactive: all other assays above
